In the library only some 3.1% were active in any assay of this set; here they are far more common.
CF NFkB inh: cystic fibrosis NF-kB activation inhibition; KKLEB NF-kB-GFP reporter, PAF-induced, GFP fluorescence overnight; inhibition, % at 5 µM; 0.86% of 360,000 active;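 active = at least 50% inhibition at 5 µM, scaled per plate between neutral and stimulator controls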;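 note: PAF is a Pseudomonas aeruginosa culture filtrate used as stimulus; plate controls were PAF-stimulated DMSO wells for no effect and unstimulated DMSO wells for full effect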
Peg3 prom inh: inhibitors of Peg3 promoter | HeLa PEG-Prom luciferase reporter, luminescence, overnight | inhibition, % at 20 µM | 1.7% of 360,000 active;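 active = inhibition of at least 50% at 20 µM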
C8 TRAIL sens: sensitizes caspase-8 expressing cells to TRAIL; NB7+C8 cells + TRAIL, ATPlite viability luminescence; inhibition (viability loss, TRAIL sensitization), % at 10 µM; 1% of 360,000 active;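 active = compounds causing at least 50% loss of cell viability in the single-dose screen, relative to plate controls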
HIF-2a inh: inhibitors of HIF-2a. 786-0 RCC cells HIF-2a reporter, luciferase luminescence, overnight. inhibition, % at 18.8 µM. 0.72% of 360,000 active;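 active = inhibition of the luminescence signal of 40% or more relative to plate controls, in a single-dose primary screen at 18.75 µM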
PPC-1+TRAIL kill: compounds killing PPC-1 cancer cells with TRAIL present (potentiator screen, no TRAIL-free arm) | cell killing (% activity), % at 4 µM or 5 µM | AID 1443 | 0.41% of 220,000 active | PPC-1 cells + TRAIL, ATPLite viability luminescence;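 active = cell killing above 50% in the first pass at 4 µM, then a duplicate retest at 5 µM averaging 50% or more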;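 note: plate controls were cells with TRAIL plus DMSO for no effect and medium-only wells lacking cells for full effect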
KKLEB cytotox: CF airway cell cytotoxicity counter-screen. 0.36% of 360,000 active. KKLEB CF airway cells viability, ATPlite luminescence, overnight; active compounds read low; cells stimulated with P. aeruginosa culture filtrate. activity change (cytotoxicity), % at 5 µM;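 active = corrected activity change at or below -50% at 5 µM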
An asterisk follows results filed as active; . = no result given.

SMILES | CF NFkB inh | Peg3 prom inh | C8 TRAIL sens | HIF-2a inh | PPC-1+TRAIL kill | KKLEB cytotox
Cc1ccccc1-c1csc(C(C)(O)c2ccc(F)c(F)c2)n1 (stereo not drawn) | 19 | -4 | -1 | -29 | . | 1
CC1=NN(c2ccc(C)cc2)C(=O)/C1=C\C=C\c1ccccc1 | -10 | 46 | 3 | 24 | 23 | 13
CCOC(=O)c1cnc(-n2nc(C)cc2C)nc1N(C)C | 14 | -161 | 50* | -155 | 44 | -7
O=[N+]([O-])c1ccc(SNc2ccccc2)c([N+](=O)[O-])c1 | -2 | 2 | -4 | 12 | . | 3
CN1CCN(C(=O)CCCN2C(=O)/C(=C/c3ccccc3)SC2=S)CC1 | 11 | 25 | 21 | 28 | . | -6
CCCCN(Cc1ccccc1)c1ncnc2nc[nH]c12 | 31 | -213 | -6 | -142 | 17 | 5
O=[N+]([O-])c1cccc(N=Nc2ccc(O)cc2O)c1 | 66* | -59 | 21 | -154 | . | -41
N/C(Cc1ccc(Cl)cc1)=N\OC(=O)CCc1ccccc1 | 4 | -22 | -8 | -3 | . | 2
CCN1/C(=C/c2ccc3cc(C)ccc3[n+]2CC)Sc2ccccc21 | -312 | 104* | 32 | 75* | 66* | -3
CCOC(=O)CSC1=NC(=O)/C(=C/c2ccc(Br)cc2)S1 | 42 | 75* | 17 | -130 | -26 | -16
CCCCN(CC)CCCNC(=O)c1cc2c(=O)n(CC)c3ccccc3c2s1 | -27 | 89* | 6 | -15 | . | -13
CCN(C(=O)COC(=O)c1cc(-c2ccc3cc(OC)ccc3c2)nc2ccccc12)C1CCS(=O)(=O)C1 (stereo not drawn) | . | . | . | . | 83* | .
O=C(Cc1ccc(Cl)cc1Cl)NCc1cccnc1 | 9 | -10 | -9 | -11 | . | 2
O=C(Nc1ccc2c(c1)CCC2)c1ccccc1F | -61 | -173 | 57* | -117 | 6 | 11
CC1=CC(=O)C(C(C)C)=C/C1=N/OS(=O)(=O)c1ccccc1 | -1 | 106* | 69* | -16 | -1 | 27
O=C(Nc1ccccc1)Nc1nnc([C@@H]2C[C@H](O)[C@@H](CO)O2)s1 | 15 | -6 | 1 | -68 | . | -2
CC(C)(C)C(c1nc2ccccc2[nH]1)n1c(-c2ccsc2)nc2ccccc21 (stereo not drawn) | . | . | 7 | 1 | . | .
O=C(Nc1nnc(-c2ccc(F)cc2)s1)c1ccco1 | 8 | -234 | 23 | -142 | . | 8
O=C(c1cccc([N+](=O)[O-])c1)N1CCCC(C(=O)N2CCc3ccccc3C2)C1 (stereo not drawn) | 17 | 10 | -10 | -3 | . | -9
Cc1cc(C)cc(S(=O)(=O)c2cn(C)c3cc(N4CCN(C)CC4)c(F)cc3c2=O)c1 | 6 | 100* | 5 | 1 | . | -7
O=C1NCN(c2ccccc2)C12CCN(CCCC(c1ccc(F)cc1)c1ccc(F)cc1)CC2 | 9 | 82* | 22 | -9 | 0 | 21
O=C(NNC(=O)C12CC3CC(CC(C3)C1)C2)c1ccccn1 | 23 | 60* | 16 | 0 | -6 | -9
COc1ccccc1-c1cc(C(F)(F)F)nc(N2CCCCC2)n1 | 6 | 3 | 0 | 5 | -9 | -5
CC(=O)Nc1ccc2c(c1)C(=O)c1cccc(C(=O)O)c1-2 | 10 | -12 | -6 | 32 | . | -4
COc1ccc(/C=C2\SC(=S)N(CCC(=O)Nc3ccccc3C(=O)O)C2=O)cc1 | 2 | -24 | 1 | 71* | . | 2
SMILES | CF NFkB inh | Peg3 prom inh | C8 TRAIL sens | HIF-2a inh | PPC-1+TRAIL kill | KKLEB cytotox
N=c1n(CC(=O)c2ccc([N+](=O)[O-])cc2)c2ccccc2n1Cc1ccccc1Cl | 5 | 85* | 18 | 9 | 16 | -9
CCCc1ccc(S(=O)(=O)N(C)S(=O)(=O)c2ccc(F)cc2)cc1 | 28 | 2 | -2 | 6 | . | -33
CCCCC1CCC(C(=O)N(CCCC)c2c(N)n(CCCC)c(=O)[nH]c2=O)CC1 (stereo not drawn) | 13 | 21 | 72* | 19 | . | -7
Cc1ccc(/C=C2\SC(=S)N(CCCC(=O)N3CCOCC3)C2=O)cc1 | 4 | 4 | 2 | 58* | . | -9
COc1ccc2sc(-c3ccccc3OC)c(-c3ccc(OCCN4CCOCC4)cc3)c2c1 | 38 | 23 | 6 | 12 | . | -27
COC(=O)C1=C(C)N(Cc2ccco2)C(=O)/C1=C\c1ccc([N+](=O)[O-])cc1 | -23 | 94* | 37 | 22 | -1 | -6
CCCN(CCC)c1nc(-c2ccccn2)nc2ccccc12 | 4 | 52* | -2 | 17 | . | -22
CC(NCC(O)COc1ccc(Br)cc1)c1ccccc1 (stereo not drawn) | -3 | -16 | 6 | 7 | . | -6
COc1ccc(CC(N)c2csc(Nc3ccc(C(=O)c4ccccc4)cc3)n2)cc1 (stereo not drawn) | 28 | 66* | 9 | -41 | . | -24
Cc1cc(C)c(C)c(OCC(=O)O/N=C(\N)c2ccccn2)c1 | 1 | -87 | 2 | -103 | 30 | 8
COc1cc(OC)cc(-n2nnnc2SCC(=O)N2CCCC2)c1 | -11 | 21 | 8 | -10 | 9 | 1
CC1CN(Cc2ccccc2)C(=O)N(c2ccccc2)C1=O (stereo not drawn) | 14 | 19 | -22 | 9 | . | -2
O=C(NCc1ccccc1)c1cc(C2CCCN(C(=O)C3CC3)C2)on1 (stereo not drawn) | 1 | -55 | 2 | -41 | . | -6
O=C(Nc1cccc(Oc2ccc(C(=O)O)c(C(=O)O)c2)c1)c1ccc(-c2ccccc2)cc1 | -5 | 3 | 54* | 14 | 25 | 8
CC(=O)c1ccc(N(CC(=O)NC2CCCCC2)C(=O)CNC(=O)c2cccs2)cc1 | -17 | -1 | 5 | 11 | . | 11
O=C(Nc1nc(-c2ccccc2)cs1)c1ccc2c(=O)n3c(nc2c1)CCCCC3 | 4 | 74* | 34 | -60 | -30 | 16
NC(Cc1ccc(C(F)(F)F)cc1)c1csc(Nc2ccc(C(=O)NCc3ccco3)cn2)n1 (stereo not drawn) | 1 | 86* | 31 | -10 | . | -3
O=C(Nc1ccccc1)Nc1nnc(CSCc2ccccc2Cl)s1 | 13 | 33 | -2 | -1 | 12 | 2
CCOC(=O)CCCNC(=O)CN1C(=O)NC(c2ccccc2)(c2ccccc2)C1=O | -9 | 7 | 12 | 22 | . | -2
O=C(O/N=C/c1ccc(Br)cc1)c1ccc(F)cc1 | 7 | 12 | -11 | -27 | . | 4
Cc1cc(S(=O)(=O)Nc2ncnc3sccc23)ccc1F | 9 | -1 | -12 | 7 | . | 12
O=c1[nH]c(=S)[nH]c2c1C(c1ccc(Cl)c(Cl)c1)OC(CCc1ccccc1)C2 (stereo not drawn) | . | . | 59* | -11 | . | .
C[C@@H]1Cc2c(O)c(O)cc(O)c2C(=O)O1 | 0 | 0 | -6 | 10 | -1 | 10
C(=C\c1ccco1)/c1nc2ccccc2[nH]1 | 10 | -199 | 51* | -187 | 16 | -2

Source: PubChem (Sanford-Burnham Center for Chemical Genomics)
